In experiment [1] the target is Luciferin 4-monooxygenase (Photinus pyralis) (UniProt P08659). The experiment in a line: qHTS assay to identify small molecule inhibitors of firefly luciferase (AID 1224835). Further: nearly all actives have a fitted effect of over 25% in size. In short, it runs like this: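 Biochemical qHTS: compounds run as interplate titrations against purified firefly enzyme, with D-luciferin and ATP each at its KM concentration. Light output recorded by CCD imaging.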

A short description of experiment [2]: qHTS assay to identify small molecule agonists of the constitutive androstane receptor (CAR) signaling pathway - cell viability counter screen (AID 1224836). Further: nearly all actives have a fitted effect of over 45% in size. The procedure, abridged: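 Fluorescence from CellTiter-Fluor indicates live cells after 23 h exposure. The human hepatoma line expresses hCAR and a CYP2B6-2.2kb reporter. Incubation medium contains 0.75 uM PK11195 (final).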

Experiment [3] in a line: qHTS assay to identify small molecule antagonists of the constitutive androstane receptor (CAR) signaling pathway - cell viability counter screen (AID 1224837). Further: nearly all actives have a fitted effect of over 45% in size. The procedure, abridged: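 To flag cytotoxic false antagonists, HepG2 hCAR/CYP2B6-2.2kb cells were treated 23 hr with 15-concentration compound series and 50 nM CITCO at 37 C/5% CO2; CellTiter-Fluor fluorescence was the measured end point.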

The target in experiment [4] is Nuclear receptor subfamily 1 group I member 3 (Homo sapiens) (UniProt Q14994). The experiment in a line: qHTS assay to identify small molecule antagonists of the constitutive androstane receptor (CAR) signaling pathway (AID 1224838).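 Further: HepG2 cells stably expressing hCAR with CYP2B6 luciferase reporter stimulated by CITCO; nearly all actives have a fitted effect of over 40% in size.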 In short, it runs like this:
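Human hepatoma HepG2 cells expressing hCAR and a CYP2B6 promoter (2.2 kb) luciferase construct; compound titration (15 points) with 50 nM CITCO final, 24 h at 37 C/5% CO2; luminescence via ONE-Glo after 30 min at room temperature.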

A short description of experiment [5]: qHTS assay to identify small molecule antagonists of the estrogen related receptor signaling pathway with the pleiotropic PPARgamma coactivator (PGC) from Tox21 10K library - cell viability counter screen (AID 1224840; active means well fitted cell-killing curve with a large enough effect in the repeat runs, not every such curve was filed as active; further: nearly all actives have a fitted effect of over 40% in size). In short, it runs like this: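 Seeded PGC/ERR cells (2,000/well, 6 h, 37 C/5% CO2) get compound by pin tool; 17.5 h incubation at 37 C; CellTiter-Fluor added, 30 min, fluorescence measured.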

Experiment [6] addresses Thyrotropin receptor (Homo sapiens) (UniProt P16473). The experiment can be described thus: qHTS assay to identify small molecule agonists of the thyroid stimulating hormone receptor (TSHR) signaling pathway (AID 1224843; calls by dose curve; further: nearly all actives have a fitted effect of over 45% in size). The procedure, abridged:
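Agonist-mode screen: TSHR HEK293 cells received test chemicals for half an hour at room temperature, then HTRF cAMP detection reagents for one hour prior to fluorescence measurement. Each chemical ran as a 15-concentration series, triplicated.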

Experiment [7] is described as follows: qHTS assay to identify small molecule agonists of the hypoxia (HIF-1) signaling pathway - cell viability counter screen (AID 1224844; calls by dose curve; further: nearly all actives have a fitted effect of over 50% in size). The procedure, abridged:
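HRE-bla ME-180; 0.5% dFBS; cpd 17 h, 37C, 5% CO2; CellTiter-Glo lum., 30 min RT, post-FRET read, same wells.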

Experiment [8] in a line: qHTS assay to identify small molecule agonists of H2AX (AID 1224845; active means well fitted activation curve with a large enough effect in the signal ratio in the repeat runs, not every such curve was filed as active; the % refers to the signal ratio). The procedure, abridged:
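Wild-type CHO-K1 cells, plated overnight, exposed 3hr at 37C to 15 concentrations (0.76% DMSO final). Lysed, then HTRF anti-pH2AX (S139) cryptate and anti-H2AX-d2 antibodies, 24 hr room temperature; 665/620 nm emission read.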

A short description of experiment [9]: qHTS assay to identify small molecule agonists of the hypoxia (HIF-1) signaling pathway (AID 1224846; active means well fitted activation curve with a large enough effect in the signal ratio in the repeat runs, not every such curve was filed as active; the % refers to the signal ratio). The procedure, abridged:
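Reporter induction in HRE-bla ME-180 cells is taken as agonism: cells sit 5 hrs after plating, receive compounds or DMSO only, incubate 17 hrs at 37C under 5% CO2, and are loaded with CCF4-AM for beta-lactamase FRET measurement.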

Experiment [10] can be described thus: qHTS assay to identify small molecule agonists of H2AX - cell viability counter screen (AID 1224847; calls by dose curve; further: top concentration of the series differs between compounds; nearly all actives have a fitted effect of over 30% in size). In short, it runs like this: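 Viability of CHO-K1 (wild type) cells after 3 hr compound exposure was measured by CellTiter-Glo luminescence.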
The nature of experiment [11]: qHTS RealTime-Glo MT Cell Viability Assay in HepG2 cells - 24 hour (AID 1224867). Further: nearly all actives have a fitted effect of over 50% in size. In short, it runs like this: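 qHTS, HepG2, 600 cells/well, RealTime-Glo (NanoLuc + prosubstrate) added with cells; 5 h preincubation; DMSO compound addition; 37 C; luminescence at 0/8/16/24/32/40 h.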
Experiment [12] is described as follows: qHTS RealTime-Glo MT Cell Viability Assay in HEK293 cells - 32 hour (AID 1224868). Further: top concentration of the series differs between compounds; nearly all actives have a fitted effect of over 50% in size. The procedure, abridged: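 Assay medium contained NanoLuc luciferase plus cell-permeant prosubstrate, added with HEK293 cells at 600 cells/well. After 5 h at 37 C/5% CO2 compounds were added; plates stayed at 37 C for 40 h with serial luminescence reads.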
Experiment [13] is described as follows: A CellTox Green Cytotoxicity Assay to monitor cytotoxicity in HEK293 cells - 0 hour (AID 1224869). Further: nearly all actives have a fitted effect of over 50% in size. The procedure, abridged:
(§1)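 Tox21 screen in HEK293: membrane-impermeant cyanine dye fluoresces on binding dead-cell DNA; compound pinned 5 h post-seeding, plates held at 37 C, signal read repeatedly through 40 h.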

A short description of experiment [14]: qHTS RealTime-Glo MT Cell Viability Assay in HepG2 cells - 40 hour (AID 1224870). Further: nearly all actives have a fitted effect of over 50% in size. The procedure, abridged:
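HepG2 cells (600/well) mixed with RealTime-Glo MT reagent, settled 5 h at 37 C/5% CO2 before compound addition. Nonlytic NanoLuc luminescence from viable-cell prosubstrate reduction read repeatedly during 40 h treatment at 37 C.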

Experiment [15] can be described thus: A CellTox Green Cytotoxicity Assay to monitor cytotoxicity in HEK293 cells - 40 hour (AID 1224871). Further: nearly all actives have a fitted effect of over 45% in size. The procedure, abridged:
as §1

A short description of experiment [16]: qHTS assay to identify small molecule antagonists of the estrogen related receptor signaling pathway with the pleiotropic PPARgamma coactivator (PGC) from Tox21 10K library (AID 1224841; call rule not given here). The procedure, abridged:
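Test chemicals dissolved in DMSO were applied to pre-incubated (6 h) PGC/ERR cells at 2,000 cells/well for an 18 h, 37 C treatment; reporter luminescence was then read using One-Glo.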

Experiment [17] can be described thus: qHTS assay to identify small molecule agonists of the estrogen related receptor signaling pathway with the pleiotropic PPARgamma coactivator (PGC) from Tox21 10K library (AID 1224842). Further: nearly all actives have a fitted effect of over 15% in size. The procedure, abridged:
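PGC/ERR reporter cell line, 2,000 cells per well, incubated 6 h at 37 C before 23 nL compound in DMSO was added. After 18 h at 37 C, One-Glo luminescence read following 30 min at room temperature.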

The nature of experiment [18]: qHTS assay to identify small molecule antagonists of the estrogen related receptor (ERR) signaling pathway from Tox21 library (AID 1224848). Further: nearly all actives have a fitted effect of over 50% in size. In short, it runs like this:
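Quantitative high-throughput format: ERR reporter cells (2,000/well) pre-incubated 6 h, treated 18 h at 37 C with compounds in DMSO alongside positive and negative controls, then read by ONE-Glo luminescence.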

Experiment [19] can be described thus: qHTS assay to identify small molecule agonists of the estrogen related receptor (ERR) signaling pathway from Tox21 library (AID 1224849; calls by dose curve; further: nearly all actives have a fitted effect of over 15% in size). The following applies: ERR reporter cell line, ONE-Glo luciferase, 18 h; at 92.4 µM (top of the series) unless noted. In short, it runs like this:
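Tox21 compounds tested for ERR agonism in an NTP reporter cell line: 18 h treatment at 37 C, then ONE-Glo luminescence.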

In experiment [20] the target is Nuclear receptor subfamily 1 group I member 3 (Homo sapiens) (UniProt Q14994). The experiment in a line: qHTS assay to identify small molecule agonists of the constitutive androstane receptor (CAR) signaling pathway (AID 1224839). Further: nearly all actives have a fitted effect of over 15% in size. Further: potency means the concentration at half of the fitted maximal effect.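 On activation: HepG2 cells stably carrying human CAR and a CYP2B6 luciferase reporter.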 The procedure, abridged: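 Stable hCAR/CYP2B6-2.2kb HepG2 line in DMEM with 10% FBS; compounds (15 concentrations) and 0.75 uM PK11195 final, 24 h at 37 C/5% CO2, then ONE-Glo luminescence after 30 min.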

Structures are written as SMILES. Unmarked numbers belong to inactive results. Inconclusive results are not listed. Activity calls are given as the source filed them. Unless noted, the call rests on the fitted dose curve; in most records, active means well fitted curve in the direction sought with a large enough effect in the repeat runs; inconclusive means weak or mixed curves; inactive means no such curve, though single readings can be large; an effect the other way counts as inactive or inconclusive.
On the % scale 0 is the no-effect control and ±100 the full control effect.

Chain of Luciferin 4-monooxygenase (Photinus pyralis) (P08659 whole entry, looked up): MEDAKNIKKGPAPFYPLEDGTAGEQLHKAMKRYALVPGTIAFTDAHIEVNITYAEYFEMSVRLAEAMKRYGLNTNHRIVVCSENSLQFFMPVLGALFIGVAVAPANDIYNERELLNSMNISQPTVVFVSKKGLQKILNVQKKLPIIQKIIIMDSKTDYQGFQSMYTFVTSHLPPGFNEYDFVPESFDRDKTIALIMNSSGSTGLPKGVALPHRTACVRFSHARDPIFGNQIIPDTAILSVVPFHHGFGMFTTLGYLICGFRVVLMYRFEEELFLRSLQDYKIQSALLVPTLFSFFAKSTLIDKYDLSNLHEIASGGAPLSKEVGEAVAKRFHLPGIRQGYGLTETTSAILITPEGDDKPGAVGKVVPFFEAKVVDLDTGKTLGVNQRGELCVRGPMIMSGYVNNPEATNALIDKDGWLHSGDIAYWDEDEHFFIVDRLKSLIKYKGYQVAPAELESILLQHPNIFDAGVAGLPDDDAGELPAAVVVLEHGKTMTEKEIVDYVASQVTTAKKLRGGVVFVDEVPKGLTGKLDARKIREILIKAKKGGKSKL
Chain of Nuclear receptor subfamily 1 group I member 3 (Homo sapiens) (Q14994 whole entry, looked up): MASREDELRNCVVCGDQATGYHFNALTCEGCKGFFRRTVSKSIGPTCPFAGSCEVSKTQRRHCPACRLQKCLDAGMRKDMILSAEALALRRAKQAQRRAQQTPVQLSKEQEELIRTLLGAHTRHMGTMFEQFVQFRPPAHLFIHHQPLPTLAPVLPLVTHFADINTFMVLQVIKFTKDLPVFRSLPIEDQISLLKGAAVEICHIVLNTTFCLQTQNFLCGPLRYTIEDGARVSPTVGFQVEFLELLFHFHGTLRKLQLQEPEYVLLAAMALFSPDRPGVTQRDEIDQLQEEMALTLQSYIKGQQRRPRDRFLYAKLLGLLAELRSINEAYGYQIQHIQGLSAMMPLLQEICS
Chain of Thyrotropin receptor (Homo sapiens) (P16473 whole entry, looked up): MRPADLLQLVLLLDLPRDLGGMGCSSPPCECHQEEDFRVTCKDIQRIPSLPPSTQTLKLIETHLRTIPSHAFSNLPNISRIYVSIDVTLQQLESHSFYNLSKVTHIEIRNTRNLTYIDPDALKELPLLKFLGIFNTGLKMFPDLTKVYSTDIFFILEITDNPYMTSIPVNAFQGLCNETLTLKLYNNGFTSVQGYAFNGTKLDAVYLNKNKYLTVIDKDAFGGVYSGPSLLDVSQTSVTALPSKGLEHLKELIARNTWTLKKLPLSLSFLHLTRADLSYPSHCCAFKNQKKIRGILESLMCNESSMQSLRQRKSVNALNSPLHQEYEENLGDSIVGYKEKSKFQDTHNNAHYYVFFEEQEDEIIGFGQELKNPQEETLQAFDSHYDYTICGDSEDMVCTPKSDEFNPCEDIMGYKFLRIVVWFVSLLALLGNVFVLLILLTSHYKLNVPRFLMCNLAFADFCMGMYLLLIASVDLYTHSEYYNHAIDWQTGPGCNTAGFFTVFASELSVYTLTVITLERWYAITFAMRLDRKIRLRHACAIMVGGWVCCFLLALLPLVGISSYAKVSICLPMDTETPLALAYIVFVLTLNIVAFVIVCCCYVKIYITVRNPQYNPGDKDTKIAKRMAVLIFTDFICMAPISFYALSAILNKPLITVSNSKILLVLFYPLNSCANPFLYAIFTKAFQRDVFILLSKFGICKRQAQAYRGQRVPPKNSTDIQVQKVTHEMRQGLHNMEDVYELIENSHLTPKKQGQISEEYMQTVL

As to `O=C(CCN1CC1)OCC(CO)(COC(=O)CCN1CC1)COC(=O)CCN1CC1`, the Potency entry in [1], in [2], in [3], in experiment [4], in [5] and in experiment [6] was “inactive” each time. The Potency result in [7], in experiment [8], in [10], in experiment [11], in [12] and in experiment [13] was “inactive” throughout. Moreover, the Potency entry in experiment [14] and in experiment [15] was “inactive” in each case. The molecule was called inactive in experiment [9].

For `CC1CCC(=O)O1` (stereo not drawn), the Potency entry in experiment [1], in experiment [2], in experiment [3], in experiment [5], in experiment [16] and in [6] was “inactive” throughout. Moreover, the Potency result in experiment [7], in experiment [8], in experiment [10], in experiment [18], in [11] and in [12] was “inactive” in each case. In addition, the Potency result in [13], in [14] and in experiment [15] was “inactive” throughout. The molecule was called inactive in experiment [17] and in [9]. For the same molecule, the activity change, positive = activation in experiment [19] is -6.79%.

With `CCC/C(=N\OCC)C1=C(O)CC(CC(C)SCC)CC1=O` (stereo not drawn), the Potency result in experiment [1], in experiment [2], in experiment [3], in [4], in experiment [5] and in experiment [7] was “inactive” in each case. The Potency entry in [8], in experiment [11], in [13], in experiment [14] and in [15] was “inactive” in each case. In addition, the molecule was classed as inactive in experiment [9].

As to `COc1cc2c(cc1OC)[C@@]13CCN4CC5=CCO[C@H]6CC(=O)N2[C@H]1[C@H]6[C@H]5C[C@H]43`, the Potency entry in experiment [1], in [2], in experiment [3], in experiment [4], in experiment [5] and in experiment [7] was “inactive” throughout. Also, the Potency result in experiment [8], in experiment [10], in [11], in [12], in [13] and in experiment [14] was “inactive” in each case. Besides, in [15], the Potency result was “inactive”. The outcome in experiment [9] was inactive.

For `CSc1nc(N=[N+]=[N-])nc(NC(C)C)n1`, the Potency entry in experiment [1], in [2], in [4], in [5], in experiment [7] and in experiment [8] was “inactive” each time. Further, the Potency entry in experiment [10], in experiment [11], in experiment [13], in experiment [14] and in [15] was “inactive” each time. Moreover, in experiment [20], the Potency was 54.5 µM (active). Also, the outcome in [9] was inactive.

For `O=C1CN=C(c2ccccc2)c2cc([N+](=O)[O-])ccc2N1`, the Potency result in experiment [1], in experiment [2], in [3], in experiment [5], in experiment [16] and in experiment [6] was “inactive” each time. For the same molecule, the Potency entry in [7], in experiment [8], in experiment [10], in [18], in [11] and in [12] was “inactive” in each case. In addition, the Potency entry in experiment [13], in experiment [14] and in experiment [15] was “inactive” in each case. Further, in experiment [9], the molecule was called inactive.

With `O=C1OC(=O)C2C1C1(Cl)C(Cl)=C(Cl)C2(Cl)C1(Cl)Cl` (stereo not drawn), the Potency result in experiment [1], in experiment [2], in experiment [4], in experiment [20], in experiment [5] and in experiment [6] was “inactive” each time. For the same molecule, the Potency entry in [8], in experiment [10], in [11], in experiment [12], in experiment [13] and in experiment [14] was “inactive” each time. Further, the Potency entry in experiment [15] is “inactive”. Besides, the result in [9] was inactive.

Turning to `CC(=O)C(Cl)Cl`, the Potency result in experiment [1], in experiment [2], in [4], in [5], in [16] and in experiment [6] was “inactive” throughout. The Potency result in experiment [7], in experiment [8], in [10], in [18], in [11] and in experiment [12] was “inactive” each time. Besides, the Potency entry in [13], in experiment [14] and in experiment [15] was “inactive” each time. In addition, the outcome in experiment [17] and in [9] was inactive. Moreover, the activity change, positive = activation in experiment [19] is 4.96%.

Regarding `CCSC(=O)N(CC)C1CCCCC1`, the Potency entry in [1], in experiment [2], in experiment [3], in experiment [5], in experiment [6] and in experiment [7] was “inactive” throughout. Also, the Potency entry in experiment [8], in [10], in experiment [11], in experiment [12], in [13] and in experiment [14] was “inactive” in each case. Further, the call in experiment [9] was inactive.

Consider `ClC(Cl)(Cl)C(Cl)(Cl)Cl`, for which the Potency result in [1], in [2], in experiment [3], in experiment [5], in experiment [7] and in experiment [8] was “inactive” each time. The Potency entry in experiment [10], in [11], in experiment [12], in experiment [13], in [14] and in experiment [15] was “inactive” throughout. The molecule was called inactive in experiment [9].

In the case of `CCOC(=O)C1(c2ccccc2)CCN(CCc2ccc(N)cc2)CC1`, the Potency result in experiment [1], in [2], in [4], in [20], in experiment [5] and in experiment [6] was “inactive” in each case. The Potency entry in experiment [7], in experiment [8], in experiment [10], in experiment [18], in experiment [11] and in experiment [12] was “inactive” throughout. For the same molecule, the Potency result in experiment [13], in experiment [14] and in [15] was “inactive” throughout. The result in [17] and in experiment [9] was inactive. Further, the activity change, positive = activation in experiment [19] is -11.7% [at 42.5 µM].

On to `COP(N)(=S)Oc1ccccc1C(=O)OC(C)C` (stereo not drawn), for which the Potency entry in [1], in [2], in experiment [4], in experiment [5], in experiment [6] and in [7] was “inactive” in each case. The Potency entry in experiment [8], in experiment [10], in [11], in [12], in experiment [13] and in experiment [14] was “inactive” in each case. Moreover, in [20], the Potency is 30.6 µM (active). Also, the molecule was classed as inactive in experiment [9].

Source of the values: PubChem BioAssay (Tox21).
